In PubChem BioAssay (Tox21):
Values joined by “and” are separate entries in the source; they are usually repeats but may differ in a detail not shown here. Equal values may be shown once. Inconclusive results are not listed. Some compounds were tested as several samples or in several runs, with calls that do not always agree. Active and inactive are the calls of the source. Unless noted, calls come from the whole dose curve; as a rule, active = well fitted curve in the direction sought with a large enough effect in the repeat runs; inconclusive = weak or mixed curves; inactive = no such curve, though single readings can be large; an effect the other way counts as inactive or inconclusive.

What was measured:
[1] = target: Progesterone receptor (Homo sapiens) (UniProt P06401); test: qHTS assay to identify small molecule antagonists of the progesterone receptor (PR) signaling pathway (AID 1346795; active = well fitted inhibition curve with a large enough effect in the signal ratio in the repeat runs, not every such curve was filed as active; the % refers to the signal ratio; note: potency is the fitted concentration of half-maximal effect)
Progesterone receptor (Homo sapiens), sequence (P06401 whole entry, looked up): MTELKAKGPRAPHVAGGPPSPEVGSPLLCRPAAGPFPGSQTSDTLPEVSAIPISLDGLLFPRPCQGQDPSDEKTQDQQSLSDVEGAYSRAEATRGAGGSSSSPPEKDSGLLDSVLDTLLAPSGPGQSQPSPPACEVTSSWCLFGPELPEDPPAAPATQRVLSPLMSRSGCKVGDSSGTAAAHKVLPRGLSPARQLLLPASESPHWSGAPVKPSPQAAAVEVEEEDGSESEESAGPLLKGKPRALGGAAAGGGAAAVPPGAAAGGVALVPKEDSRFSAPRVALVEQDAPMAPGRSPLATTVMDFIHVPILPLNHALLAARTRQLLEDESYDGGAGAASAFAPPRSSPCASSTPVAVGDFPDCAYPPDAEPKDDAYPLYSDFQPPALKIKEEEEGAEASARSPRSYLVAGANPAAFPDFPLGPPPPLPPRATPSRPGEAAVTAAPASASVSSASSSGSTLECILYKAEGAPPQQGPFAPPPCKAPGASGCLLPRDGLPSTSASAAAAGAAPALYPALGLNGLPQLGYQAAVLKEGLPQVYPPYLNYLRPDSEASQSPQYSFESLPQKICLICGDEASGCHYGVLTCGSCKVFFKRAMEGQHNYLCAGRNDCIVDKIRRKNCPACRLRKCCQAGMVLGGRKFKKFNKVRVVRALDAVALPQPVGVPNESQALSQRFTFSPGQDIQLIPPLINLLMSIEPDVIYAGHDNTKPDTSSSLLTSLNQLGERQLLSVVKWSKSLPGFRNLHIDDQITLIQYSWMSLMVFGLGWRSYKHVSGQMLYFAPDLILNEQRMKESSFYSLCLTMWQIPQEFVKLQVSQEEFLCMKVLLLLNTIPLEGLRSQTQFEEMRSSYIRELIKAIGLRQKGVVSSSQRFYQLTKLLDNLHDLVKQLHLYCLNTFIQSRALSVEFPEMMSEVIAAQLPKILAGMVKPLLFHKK
In short: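 HEK293T PR-UAS-bla reporter cells in charcoal-stripped serum (2%) received compound after a 6 hr settling period, followed by R5020 agonist at 1 nM final; 16 hr incubation preceded the FRET substrate step and fluorescence measurement.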

[2] = qHTS assay to identify small molecule antagonists of the progesterone receptor (PR) signaling pathway - cell viability counter screen (AID 1346798); note: series mostly up to about 92 µM; nearly all actives have a fitted effect of over 50% in size
In short: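 Same-well multiplex: after 16 hr at 37C with compound and R5020 stimulation, HEK293T cells carrying a UAS-bla reporter received LiveBLAzer substrate (2 hr RT), then CellTiter-Glo (30 min RT) for luminescent viability.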

[3] = qHTS assay to identify small molecule agonists of the progesterone receptor (PR) signaling pathway - cell viability counter screen (AID 1346799; calls by dose curve; note: nearly all actives have a fitted effect of over 45% in size)
In short: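 Counter screen for cytotoxicity: compound-treated PR-UAS-bla HEK293T cells (16 hr, 37C, 5% CO2) were assayed with CellTiter-Glo, luminescence measured after 30 min at room temperature.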

[4] = qHTS assay to identify small molecule antagonists of the TGF-beta/Smad signaling pathway - cell viability counter screen (AID 1346824); note: nearly all actives have a fitted effect of over 50% in size
In short: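 SBE-bla HEK 293T cells, incubated overnight, then compound plus 0.25 ng/mL TGF-beta1 (stock added) for 5 hr at 37 C. Viability was read in the same wells by CellTiter-Glo luminescence after 30 min at room temperature.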

[5] = qHTS assay to identify small molecule agonists of the TGF-beta/Smad signaling pathway - cell viability counter screen (AID 1346829); note: top concentration of the series differs between compounds; nearly all actives have a fitted effect of over 45% in size
In short: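 Cytotoxicity counter screen: CellTiter-Glo luminescence (30 min, room temperature) measured in the SBE-bla HEK 293T reporter wells after 5 hr compound treatment at 37 C and the 2 hr substrate step.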

[6] = qHTS assay to identify small molecule agonists of the TGF-beta/Smad signaling pathway (AID 1346859; active = well fitted activation curve with a large enough effect in the signal ratio in the repeat runs, not every such curve was filed as active; the % refers to the signal ratio; note: series mostly up to about 77 µM)
In short: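 Smad-responsive beta-lactamase reporter cells (HEK 293T) received compounds from DMSO stocks after overnight attachment, were incubated 5 hr, then treated 2 hr with FRET substrate before dual-emission fluorescence measurement (405 nm excitation).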

[7] = target: Thyrotropin-releasing hormone receptor (Homo sapiens) (UniProt P34981); test: qHTS assay to identify small molecule antagonists of the thyrotropin-releasing hormone receptor (TRHR) signaling pathway (AID 1346877; active = well fitted inhibition curve with a large enough effect in the repeat runs, not every such curve was filed as active; note: series mostly up to about 51 µM)
Thyrotropin-releasing hormone receptor (Homo sapiens), sequence (P34981 whole entry, looked up): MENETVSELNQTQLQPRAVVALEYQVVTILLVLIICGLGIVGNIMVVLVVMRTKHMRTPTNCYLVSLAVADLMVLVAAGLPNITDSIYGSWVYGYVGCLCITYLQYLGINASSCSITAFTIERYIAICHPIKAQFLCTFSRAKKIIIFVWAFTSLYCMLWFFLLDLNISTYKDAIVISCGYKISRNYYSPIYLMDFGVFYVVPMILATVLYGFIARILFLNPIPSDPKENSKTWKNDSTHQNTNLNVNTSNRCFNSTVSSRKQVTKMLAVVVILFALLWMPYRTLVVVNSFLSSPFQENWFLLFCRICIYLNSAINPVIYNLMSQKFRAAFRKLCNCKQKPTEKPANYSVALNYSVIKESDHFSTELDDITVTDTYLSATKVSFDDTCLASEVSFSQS
In short: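 Human TRHR in HEK293 cells; inhibition of the intracellular calcium rise triggered by 1 nM TRH was followed by fluorescence over 3 min. Compounds were run at 15 concentrations, three replicates each.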

[8] = target: Thyrotropin-releasing hormone receptor (Homo sapiens) (UniProt P34981); test: qHTS assay to identify small molecule agonists of the thyrotropin-releasing hormone receptor (TRHR) signaling pathway (AID 1346891; calls by dose curve; note: potency is the fitted concentration of half-maximal effect;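 for activation: HEK293 cells expressing TRHR with calcium dye readout; series mostly up to about 58 µM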)
In short: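 Agonist-mode calcium mobilisation screen: TRHR-transfected HEK293 cells cultured overnight (18 h), dye-loaded for 2 h at 37 °C, exposed to compounds, and monitored by fluorescence for 3 min.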

[9] = Human pregnane X receptor (PXR) small molecule agonists, qHTS cell viability counter screen (AID 1346977); note: nearly all actives have a fitted effect of over 50% in size
In short: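 Measures live-cell protease fluorescence (CellTiter-Fluor) in PXR-Luc HepG2 cells treated 24hr with compounds at 37C. Cells had 5hr to attach before pin transfer of DMSO solutions.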

[10] = Caspase-3/7 induction in HepG2 cells by small molecules, qHTS assay (AID 1346978); note: nearly all actives have a fitted effect of over 15% in size; note: potency is the fitted concentration of half-maximal effect
In short: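 Wild-type HepG2 cells, 2,000/well, settled 5 hr at 37 C and 5% CO2, then compound-treated for 17 hr; caspase-3/7 activity read by luminescent Caspase-Glo 3/7 after 30 min at room temperature.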

[11] = Caspase-3/7 induction in CHO-K1 cells by small molecules, qHTS cell viability counter screen (AID 1346979); note: nearly all actives have a fitted effect of over 35% in size; note: potency is the fitted concentration of half-maximal effect
In short: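 In the same wells as the caspase read, viability of compound-treated wild-type CHO-K1 cells was assessed using CellTiter-Fluor, added after 16hr at 37C and measured by fluorescence following 1hr further incubation.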

[12] = Caspase-3/7 induction in CHO-K1 cells by small molecules, qHTS assay (AID 1346980); note: nearly all actives have a fitted effect of over 15% in size
In short: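 Wild-type CHO-K1 cells exposed to compounds for 17hr at 37 C, 5% CO2. Caspase-3/7 activity then measured by Caspase-Glo 3/7 luminescence after 30min at room temperature.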

[13] = Caspase-3/7 induction in HepG2 cells by small molecules, qHTS cell viability counter screen (AID 1346981); note: series mostly up to about 92 µM; nearly all actives have a fitted effect of over 30% in size
In short: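 The parent HepG2 line is plated at 2,000 cells per well and rested 5 hr before compound pinning from DMSO stocks. Following a 16-hr treatment at 37 C, a fluorogenic live-cell substrate (CellTiter-Fluor) reports viability after 1 hr.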

[14] = target: Nuclear receptor subfamily 1 group I member 2 (Rattus norvegicus) (UniProt Q9R1A7); test: Rat pregnane X receptor (rPXR) activation by small molecules, qHTS assay (AID 1346983); details: rPXR luciferase reporter cells, One-Glo luminescence, 24 h; max activation: stronger effect = higher value; note: nearly all actives have a fitted effect of over 20% in size; note: potency is the fitted concentration of half-maximal effect
Nuclear receptor subfamily 1 group I member 2 (Rattus norvegicus), sequence (Q9R1A7 whole entry, looked up): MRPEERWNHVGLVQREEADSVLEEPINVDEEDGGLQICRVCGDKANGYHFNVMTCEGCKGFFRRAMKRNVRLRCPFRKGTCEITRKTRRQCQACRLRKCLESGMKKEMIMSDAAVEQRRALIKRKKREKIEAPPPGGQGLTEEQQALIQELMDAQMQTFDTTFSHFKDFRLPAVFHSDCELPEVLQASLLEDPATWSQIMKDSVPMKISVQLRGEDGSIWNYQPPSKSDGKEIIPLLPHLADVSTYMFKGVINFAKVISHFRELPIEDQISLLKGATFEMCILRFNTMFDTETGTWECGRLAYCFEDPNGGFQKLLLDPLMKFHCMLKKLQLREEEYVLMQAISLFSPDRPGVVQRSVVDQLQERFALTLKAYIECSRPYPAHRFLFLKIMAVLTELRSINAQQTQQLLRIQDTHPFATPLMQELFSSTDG
In short: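 Cell-based rPXR activation assay: rPXR cells, 2,000 per well, rested 5hr at 37 C, then exposed to compounds in DMSO for 24 hr at 37 C. Luciferase activity read by One-Glo luminescence after 30 min at room temperature.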

[15] = target: Cytochrome P450 2D6 (Homo sapiens) (UniProt P10635); test: Cytochrome P450 Family 2 Subfamily D Member 6 (CYP2D6) small molecule antagonists: luciferase reporter qHTS assay (AID 1671196); note: nearly all actives have a fitted effect of over 50% in size; note: potency is the fitted concentration of half-maximal effect
Cytochrome P450 2D6 (Homo sapiens), sequence (P10635 whole entry, looked up): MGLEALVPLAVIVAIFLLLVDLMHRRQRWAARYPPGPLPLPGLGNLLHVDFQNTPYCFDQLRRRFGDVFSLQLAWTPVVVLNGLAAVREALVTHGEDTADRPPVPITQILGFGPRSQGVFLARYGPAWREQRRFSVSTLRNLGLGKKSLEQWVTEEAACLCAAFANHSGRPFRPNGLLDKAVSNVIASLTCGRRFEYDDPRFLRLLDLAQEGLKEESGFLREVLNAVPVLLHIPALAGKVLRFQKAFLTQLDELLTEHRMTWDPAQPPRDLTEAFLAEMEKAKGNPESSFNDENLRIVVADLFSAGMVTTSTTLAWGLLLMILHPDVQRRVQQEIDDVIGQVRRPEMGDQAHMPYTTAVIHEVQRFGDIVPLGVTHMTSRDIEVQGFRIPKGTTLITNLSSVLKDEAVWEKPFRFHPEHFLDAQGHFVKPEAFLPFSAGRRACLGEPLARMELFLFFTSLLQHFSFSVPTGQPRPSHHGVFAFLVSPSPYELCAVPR
In short: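 Quantitative HTS of Tox21 chemicals against CYP2D6 using a luminescent proluciferin substrate. After NADPH addition, 1 h room-temperature reaction; luminescence recorded 20 min post detection reagent.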

[16] = target: Cytochrome P450 2C19 (Homo sapiens) (UniProt P33261); test: Cytochrome P450 Family 2 Subfamily C Member 19 (CYP2C19) small molecule antagonists: luciferase reporter qHTS assay (AID 1671197); note: nearly all actives have a fitted effect of over 65% in size; note: potency is the fitted concentration of half-maximal effect
Cytochrome P450 2C19 (Homo sapiens), sequence (P33261 whole entry, looked up): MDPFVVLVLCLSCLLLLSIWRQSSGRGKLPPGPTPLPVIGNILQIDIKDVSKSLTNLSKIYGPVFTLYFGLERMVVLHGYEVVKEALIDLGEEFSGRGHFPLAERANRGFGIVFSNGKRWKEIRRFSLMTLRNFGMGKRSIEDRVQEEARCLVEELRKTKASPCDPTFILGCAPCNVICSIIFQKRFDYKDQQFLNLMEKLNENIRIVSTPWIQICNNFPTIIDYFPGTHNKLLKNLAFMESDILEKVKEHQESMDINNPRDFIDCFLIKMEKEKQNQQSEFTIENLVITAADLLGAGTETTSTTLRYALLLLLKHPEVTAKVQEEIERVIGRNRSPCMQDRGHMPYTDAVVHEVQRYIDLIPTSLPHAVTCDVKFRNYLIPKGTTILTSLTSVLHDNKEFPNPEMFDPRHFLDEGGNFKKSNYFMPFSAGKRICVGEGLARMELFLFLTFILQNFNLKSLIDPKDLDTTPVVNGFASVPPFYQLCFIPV
In short: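 Luminescent readout of CYP2C19 activity: luciferin product detected 20 min after adding detection reagent. Before that, compound and enzyme-substrate mix preincubated 10 min at room temperature; NADPH-regenerating system started a 1 h, 37C reaction. Ketoconazole as positive control.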

[17] = target: Cytochrome P450 2C9 (Homo sapiens) (UniProt P11712); test: Cytochrome P450 Family 2 Subfamily C Member 9 (CYP2C9) small molecule antagonists: luciferase reporter qHTS assay (AID 1671198); note: nearly all actives have a fitted effect of over 50% in size; note: potency is the fitted concentration of half-maximal effect
Cytochrome P450 2C9 (Homo sapiens), sequence (P11712 whole entry, looked up): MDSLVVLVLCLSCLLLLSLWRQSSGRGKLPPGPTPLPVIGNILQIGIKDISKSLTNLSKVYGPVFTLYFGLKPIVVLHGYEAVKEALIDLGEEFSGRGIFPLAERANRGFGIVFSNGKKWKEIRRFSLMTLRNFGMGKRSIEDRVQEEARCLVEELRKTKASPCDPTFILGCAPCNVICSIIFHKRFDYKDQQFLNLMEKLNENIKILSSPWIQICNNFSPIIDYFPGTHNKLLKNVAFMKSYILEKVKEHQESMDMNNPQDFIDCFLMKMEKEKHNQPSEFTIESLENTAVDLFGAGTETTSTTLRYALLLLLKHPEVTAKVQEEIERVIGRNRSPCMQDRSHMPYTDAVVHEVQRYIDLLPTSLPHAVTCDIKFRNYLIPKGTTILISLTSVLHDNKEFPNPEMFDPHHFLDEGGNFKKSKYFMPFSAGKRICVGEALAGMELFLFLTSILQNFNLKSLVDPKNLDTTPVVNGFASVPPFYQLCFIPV
In short: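 P450-Glo proluciferin substrate with CYP2C9 enzyme; 10 min RT preincubation, then NADPH regeneration 1 h at 37C; luciferin detection reagent 20 min RT, luminescence in relative luminescence units.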

[18] = target: Nuclear receptor subfamily 1 group I member 2 (Homo sapiens) (UniProt O75469); test: Human pregnane X receptor (PXR) small molecule agonists, qHTS assay (AID 1346982); note: nearly all actives have a fitted effect of over 35% in size; note: potency is the fitted concentration of half-maximal effect
Nuclear receptor subfamily 1 group I member 2 (Homo sapiens), sequence (O75469 whole entry, looked up): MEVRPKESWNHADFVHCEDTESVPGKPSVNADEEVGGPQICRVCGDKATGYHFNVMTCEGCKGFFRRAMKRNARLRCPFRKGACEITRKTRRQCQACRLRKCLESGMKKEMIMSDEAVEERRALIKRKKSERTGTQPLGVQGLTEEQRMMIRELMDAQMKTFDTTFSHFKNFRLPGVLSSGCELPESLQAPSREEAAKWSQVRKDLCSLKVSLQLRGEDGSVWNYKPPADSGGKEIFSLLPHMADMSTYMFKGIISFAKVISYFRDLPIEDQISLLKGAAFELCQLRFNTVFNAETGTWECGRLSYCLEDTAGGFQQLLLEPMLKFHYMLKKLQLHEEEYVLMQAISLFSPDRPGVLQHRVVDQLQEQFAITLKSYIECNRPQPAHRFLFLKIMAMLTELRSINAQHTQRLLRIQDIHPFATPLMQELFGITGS
In short: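 After plating in 5% charcoal-stripped FBS and a 5 hr rest, PXR-Luc HepG2 cells received compounds in DMSO. Following 24 hr at 37 C, ONE-Glo was added and light output read.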

[19] = target: Nuclear receptor subfamily 1 group I member 2 (Homo sapiens) (UniProt O75469); test: Human pregnane X receptor (PXR) activation by small molecules, qHTS assay (AID 1346985); note: nearly all actives have a fitted effect of over 40% in size
In short: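 DPX-2 cells (HepG2 co-transfected with a PXR response element and a CYP3A4-promoter luciferase construct) were seeded at 2,000 per well, rested 5 hr at 37C, then exposed to DMSO-dissolved compounds for 24 hr. Activation was read as luciferase luminescence.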
% is set by controls: 0 for no effect and ±100 for the full control effect.

COC1=CC(=O)C[C@@H](C)[C@]12Oc1c(Cl)c(OC)cc(OC)c1C2=O
inactive: Potency [2] | Potency [3] | Potency [4] | Potency [5] | outcome [6] | outcome [7] | Potency [8] | Potency [9] | Potency [11] | outcome [12] | Potency [13] | Potency [15]
active: Potency [1] 27.1 µM and 30.6 µM | Potency [10] 24.1 µM and 61.1 µM | Potency [14] 28.2 µM
70.4 µM (active) and inactive: Potency [16]
44.8 µM (active) and inactive: Potency [17]

COCC(C)N (stereo unspecified)
inactive: Potency [2] | Potency [3] | Potency [4] | Potency [5] | outcome [6] | outcome [7] | Potency [8] | Potency [9] | Potency [10] | Potency [11] | outcome [12] | Potency [13] | Potency [18] | Potency [15] | Potency [16] | Potency [17]

Cc1cccc(Nc2cc(Cl)nc(SCC(=O)O)n2)c1C
inactive and 7.76 µM (active): Potency [16]
61.1 µM (active) and inactive: Potency [18]
active: Potency [17] 31.7 µM and 29.2 µM and 17.4 µM
inactive: Potency [2] | Potency [3] | Potency [4] | Potency [5] | outcome [6] | outcome [7] | Potency [8] | Potency [9] | Potency [10] | Potency [11] | outcome [12] | Potency [13] | Potency [15]

CC(=O)CCC(C)C
inactive: Potency [1] | Potency [2] | Potency [3] | Potency [4] | Potency [5] | outcome [6] | outcome [7] | Potency [9] | Potency [10] | Potency [11] | outcome [12] | Potency [13] | Potency [18] | Potency [15] | Potency [16] | Potency [17]
inactive and 17.4 µM (active): Potency [8]

C=C(C)OC(C)=O
13 µM (active) and inactive: Potency [15]
inactive: Potency [1] | Potency [2] | Potency [3] | Potency [4] | Potency [5] | outcome [6] | outcome [7] | Potency [8] | Potency [9] | Potency [10] | Potency [11] | outcome [12] | Potency [13] | Potency [18] | Potency [16] | Potency [17]

NC(=O)N1c2ccccc2C=Cc2ccccc21
1.99 µM (active) and inactive: Potency [15]
70.6 µM (active) and inactive: Potency [16]
54.2 µM (active) and inactive: Potency [18]
inactive: Potency [1] | Potency [2] | Potency [3] | Potency [4] | Potency [5] | outcome [6] | outcome [7] | Potency [8] | Potency [9] | Potency [10] | Potency [11] | outcome [12] | Potency [13] | Potency [17]

C#C[C@]1(O)CC[C@H]2[C@@H]3CCC4=CC(=O)CC[C@@H]4[C@H]3CC[C@@]21CC
inactive: Potency [1] | Potency [2] | Potency [4] | Potency [5] | outcome [6] | Potency [9] | Potency [10] | outcome [12] | Potency [13] | max activation [14] -1.1% | Potency [19] | Potency [15]
inactive and 54.5 µM (active): Potency [11]
active: Potency [18] 8.65 µM and 54.5 µM and 24.3 µM | Potency [16] 2.83 µM and 5.64 µM and 2.45 µM

CC(C)=CCC/C(C)=C/CO
inactive: Potency [1] | Potency [2] | Potency [3] | Potency [4] | Potency [5] | outcome [6] | Potency [9] | Potency [10] | Potency [11] | outcome [12] | Potency [13]

CC(C)Cc1ccc(C(C)C(=O)O)cc1 (stereo unspecified)
inactive: Potency [1] | Potency [2] | Potency [3] | Potency [5] | outcome [6] | outcome [7] | Potency [8] | Potency [9] | Potency [10] | Potency [11] | outcome [12] | Potency [13] | Potency [18] | Potency [15] | Potency [16]

COC(=O)c1ccc(C=O)cc1
inactive: Potency [1] | Potency [2] | Potency [3] | Potency [4] | Potency [5] | outcome [6] | Potency [9] | Potency [10] | Potency [11] | outcome [12] | Potency [13] | Potency [18] | Potency [15] | Potency [17]
71 µM (active) and inactive: Potency [16]
